{"source": "PubChem BioAssay", "key": {"[1]": {"assay": "differential killing of epithelial or mesenchymal cells, primary screen, imaging, PC-3E GFP, TEM4-18 mCherry, co-culture (AID 1345086;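 active = compounds killing one labelled cell type while sparing the other, by normalised counts and ratio limits, not self-fluorescent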;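 for all read-outs here: cells exposed to compound for 72 h before imaging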;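 for red/green cell ratio (normalised): normalised mesenchymal count divided by normalised epithelial count so high means epithelial killing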)", "details": "imaging cell counts, at 1 µM; for red/green cell ratio (normalised): actives lie on both sides"}, "[2]": {"assay": "sensitizers of A549 cells to miR-34 induction, primary screen, imaging, A549 dox-inducible miR-34, nuclei and caspase counts (AID 1347080;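 active = compounds whose cell count with miR-34 switched on is under 0.7 times the count with it off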)", "details": "A549 miR-34 inducible, Hoechst nuclei count, 48 h"}, "[3]": {"tested_on": "Aerobactin synthetase IucA (Klebsiella pneumoniae hvKP1)", "assay": "Biochemical IucA enzyme inhibition primary screen of the Spectrum library (AID 1346200);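 note: 100% = wells without compound and 0% = wells lacking enzyme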", "details": "malachite green pyrophosphate, A620, at 8 µM, stronger effect = lower value"}, "[4]": {"target": "Mitogen-activated protein kinase 7 (Homo sapiens) (UniProt Q13164)", "sequence (Q13164 whole entry, looked up, the tested form may be a part)": "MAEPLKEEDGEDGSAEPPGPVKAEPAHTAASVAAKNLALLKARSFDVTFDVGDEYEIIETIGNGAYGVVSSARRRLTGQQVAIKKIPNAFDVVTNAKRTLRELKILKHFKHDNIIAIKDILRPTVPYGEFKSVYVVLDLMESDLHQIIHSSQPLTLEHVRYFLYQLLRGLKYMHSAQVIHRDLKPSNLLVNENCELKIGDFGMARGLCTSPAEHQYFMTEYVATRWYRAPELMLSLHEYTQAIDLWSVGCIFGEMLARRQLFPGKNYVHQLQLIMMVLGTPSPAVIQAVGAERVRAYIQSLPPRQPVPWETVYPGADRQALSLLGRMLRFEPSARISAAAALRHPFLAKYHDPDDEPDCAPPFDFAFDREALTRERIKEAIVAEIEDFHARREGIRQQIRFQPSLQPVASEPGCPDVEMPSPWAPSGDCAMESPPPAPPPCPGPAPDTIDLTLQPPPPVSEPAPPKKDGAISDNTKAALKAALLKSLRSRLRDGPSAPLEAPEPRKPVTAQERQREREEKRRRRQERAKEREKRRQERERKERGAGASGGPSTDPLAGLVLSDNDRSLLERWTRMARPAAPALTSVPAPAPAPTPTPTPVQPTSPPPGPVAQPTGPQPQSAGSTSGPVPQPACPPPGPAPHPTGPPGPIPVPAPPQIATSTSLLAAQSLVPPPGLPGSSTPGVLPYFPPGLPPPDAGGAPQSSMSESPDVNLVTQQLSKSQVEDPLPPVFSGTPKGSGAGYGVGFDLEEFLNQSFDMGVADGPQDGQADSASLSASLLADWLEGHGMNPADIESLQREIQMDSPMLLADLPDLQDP", "assay": "ERK5 transactivation activators in reporter cells, primary screen, cell-based, HTS (AID 1508626;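 active = luciferase signal above three times the same-plate solvent-only control wells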;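 note: luciferase driven by Gal4-ERK5 fusion binding five Gal4 sites before minimal TATA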)", "details": "HeLa Gal4-ERK5 transactivation, 18 h, at 5 µM, stronger effect = higher value"}, "[5]": {"assay": "liver-stage malaria parasite growth inhibition, primary screen, cell-based, HepG2, luciferase luminescence, HepG2 viability (AID 624349; in the data active = parasite load remaining mostly below about 12%, no sharp cut-off; inactive = mostly above about 10%;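 note: 100% = mean of DMSO negative control wells on the same plate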)", "details": "P. berghei liver stage in HepG2, luciferase luminescence, concentration not given here; parasite load remaining: stronger effect = lower value; viability: measured here: HepG2 viability without parasites"}, "[6]": {"assay": "survival rescue of mitochondrial mutant cells in low glucose, primary screen, MELAS cybrids, Rieske KO mouse fibroblasts, CellTiter-Glo (AID 1508586;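 active = mean z-score across replicates of 1.96 or higher in either the MELAS or the Rieske mutant cell line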;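 note: z relative to plate mean and SD of compound and empty wells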)"}, "[7]": {"target": "ATP-dependent translocase ABCB1 (Homo sapiens) (UniProt P08183)", "sequence (P08183 whole entry, looked up)": "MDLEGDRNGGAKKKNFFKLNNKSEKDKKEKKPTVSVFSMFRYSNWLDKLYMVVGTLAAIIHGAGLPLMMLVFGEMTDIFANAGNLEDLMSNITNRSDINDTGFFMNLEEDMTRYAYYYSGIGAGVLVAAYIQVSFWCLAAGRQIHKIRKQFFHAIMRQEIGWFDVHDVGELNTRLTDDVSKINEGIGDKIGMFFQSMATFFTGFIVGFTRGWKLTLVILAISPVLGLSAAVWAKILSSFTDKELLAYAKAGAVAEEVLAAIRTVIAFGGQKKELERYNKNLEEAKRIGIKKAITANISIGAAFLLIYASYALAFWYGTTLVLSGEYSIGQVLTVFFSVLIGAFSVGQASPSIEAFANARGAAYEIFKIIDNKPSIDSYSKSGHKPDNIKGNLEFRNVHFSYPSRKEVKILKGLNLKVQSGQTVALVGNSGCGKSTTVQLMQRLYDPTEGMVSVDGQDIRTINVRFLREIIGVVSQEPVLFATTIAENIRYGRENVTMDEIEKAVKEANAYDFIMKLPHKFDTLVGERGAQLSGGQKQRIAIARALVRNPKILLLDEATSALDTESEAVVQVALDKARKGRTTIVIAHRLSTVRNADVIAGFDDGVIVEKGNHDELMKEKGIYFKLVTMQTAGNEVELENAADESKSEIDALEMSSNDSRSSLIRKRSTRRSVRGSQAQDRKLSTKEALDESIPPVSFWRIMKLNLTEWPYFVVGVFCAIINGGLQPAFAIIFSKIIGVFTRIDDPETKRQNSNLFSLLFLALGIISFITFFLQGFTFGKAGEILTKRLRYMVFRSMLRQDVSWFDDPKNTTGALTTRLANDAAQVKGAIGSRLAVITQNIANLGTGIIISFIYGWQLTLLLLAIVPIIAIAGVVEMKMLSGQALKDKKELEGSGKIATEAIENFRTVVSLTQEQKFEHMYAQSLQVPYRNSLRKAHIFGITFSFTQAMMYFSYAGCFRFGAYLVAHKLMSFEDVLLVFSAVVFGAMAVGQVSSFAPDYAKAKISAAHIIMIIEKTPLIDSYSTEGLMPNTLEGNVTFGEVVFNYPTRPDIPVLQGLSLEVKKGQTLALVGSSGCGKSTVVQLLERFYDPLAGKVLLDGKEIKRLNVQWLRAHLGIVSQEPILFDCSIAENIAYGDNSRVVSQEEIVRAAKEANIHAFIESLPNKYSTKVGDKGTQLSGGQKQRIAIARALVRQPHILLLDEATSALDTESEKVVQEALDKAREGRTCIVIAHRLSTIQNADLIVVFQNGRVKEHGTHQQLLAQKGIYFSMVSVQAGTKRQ", "assay": "MDR1 (ABCB1) efflux transporter inhibition, cell-based (AID 377; in the data active = fluorescence slope change above about 50%)", "details": "MDR1-expressing cells, fluorescent substrate accumulation slope; stronger effect = higher value; concentration not given here"}, "[8]": {"assay": "circadian clock period modulators, cell-based, LOPAC library, luminescence reporter (AID 2774)", "details": "circadian reporter cells, at 7 µM, actives lie on both sides"}, "[9]": {"assay": "hESC survival regulators, cell-based (AID 493140);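 note: cells exposed to compounds for four days before counting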", "details": "human embryonic stem cell survival screen; stronger effect = higher value"}, "[10]": {"tested_on": "Hepatitis C virus NS3 helicase", "assay": "HCV NS3 helicase inhibitors, primary screen, biochemical, fluorescence polarization, LOPAC1280 library (AID 687035; in the data active = inhibition above about 37%)", "details": "Purified HCV NS3 helicase, Cy5-dT15 ssDNA binding fluorescence polarization; stronger effect = higher value; concentration not given here"}, "[11]": {"assay": "Cy5 fluorescence quenching or enhancement artefacts, artefact control for HCV NS3 helicase inhibitor project, biochemical, LOPAC1280 (AID 687037)", "details": "Cy5-DNA-NS3h complex fluorescence interference counterscreen"}, "[12]": {"tested_on": "Aerobactin synthetase IucA (Klebsiella pneumoniae, hypervirulent)", "assay": "IucA enzyme inhibition, biochemical, LOPAC library, absorbance readout (AID 1346212);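 note: 100% = no compound wells and 0% = no enzyme wells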", "details": "IucA enzyme assay, absorbance (OD) readout; stronger effect = lower value; concentration not given here"}, "[13]": {"assay": "phospholipid biosynthesis inhibitors in animal cells, primary screen, cell-based, LOPAC library, screen 4 (AID 1347384)", "details": "phospholipid biosynthesis inhibition screen, at 10 µM"}, "[14]": {"assay": "viability rescue of complex I mutant cybrids, primary screen, cell-based, galactose medium, ATP luminescence (AID 1645843;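 active = z-score of at least 1.8 in each of two replicates, scored against plate mean and spread of sample wells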;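 note: positive z means more ATP and so rescue of galactose-driven cybrid death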)", "details": "complex I mutant cybrid cells, 72 h, stronger effect = higher value"}, "[15]": {"details": "measured here: epithelial PC-3E GFP cell survival"}, "[16]": {"details": "measured here: mesenchymal TEM4-18 mCherry cell survival"}, "[17]": {"details": "measured here: relative caspase fold change +Dox/-Dox"}, "[18]": {"details": "measured here: total cells with miR-34 induction, stronger effect = lower value"}, "[19]": {"details": "measured here: total cells without miR-34 induction"}, "[20]": {"details": "MELAS cybrid survival, CellTiter-Glo 48 h, stronger effect = higher value"}, "[21]": {"details": "Rieske KO mouse fibroblast survival, CellTiter-Glo 72 h"}}, "note": "Several values for one entry are separate records, joined by “and”; a condition that tells them apart may be missing. Equal entries are not always repeated. Inconclusive results are not listed. Activity calls are given as the source filed them. Unless noted, the rule behind the calls is not given here."}
{"compound": "C[C@]12CCC3[C@@H](CC[C@@]45O[C@@H]4C(O)=C(C#N)C[C@]35C)C1CC[C@@H]2O", "note": "(stereo not given in full)", "values": [{"measurement": "red/green cell ratio (normalised)", "setting": "[1]", "result": "0.77 (inactive)"}, {"measurement": "normalised cell number", "setting": "[1]; [15]", "result": 1.16}, {"measurement": "normalised cell number", "setting": "[1]; [16]", "result": 0.89}, {"measurement": "fold change", "setting": "[2]; stronger effect = lower value", "result": "1 (inactive)"}, {"measurement": "fold change", "setting": "[2]; [17]", "result": 0.592}, {"measurement": "cell count", "setting": "[2]; [18]", "result": 8890}, {"measurement": "cell count", "setting": "[2]; [19]", "result": 8870}]}
{"compound": "C[C@]12CC[C@H](O)CC1=CCC1C2CC[C@]2(C)C(=O)CC[C@@H]12", "note": "(stereo not given in full)", "values": [{"measurement": "red/green cell ratio (normalised)", "setting": "[1]", "result": "0.71 (inactive)"}, {"measurement": "normalised cell number", "setting": "[1]; [15]", "result": 1.37}, {"measurement": "normalised cell number", "setting": "[1]; [16]", "result": 0.97}, {"measurement": "fold change", "setting": "[2]; stronger effect = lower value", "result": "0.933 (inactive)"}, {"measurement": "fold change", "setting": "[2]; [17]", "result": 1.12}, {"measurement": "cell count", "setting": "[2]; [18]", "result": 7350}, {"measurement": "cell count", "setting": "[2]; [19]", "result": 7880}]}
{"compound": "Nc1ncn[nH]1", "values": [{"measurement": "red/green cell ratio (normalised)", "setting": "[1]", "result": "1.3 (inactive)"}, {"measurement": "normalised cell number", "setting": "[1]; [15]", "result": 0.82}, {"measurement": "normalised cell number", "setting": "[1]; [16]", "result": 1.07}, {"measurement": "activity remaining", "setting": "[3]", "result": "92.7% (inactive)"}, {"measurement": "luciferase signal", "setting": "[4]", "result": "24 AU (inactive)"}]}
{"compound": "CC(C)(N)Cc1ccccc1", "values": [{"measurement": "parasite load remaining", "setting": "[5]", "result": "7.56% (inactive)"}, {"measurement": "viability", "setting": "[5]", "result": 113, "unit": "%"}, {"measurement": "red/green cell ratio (normalised)", "setting": "[1]", "result": "0.91 (inactive)"}, {"measurement": "normalised cell number", "setting": "[1]; [15]", "result": 1.06}, {"measurement": "normalised cell number", "setting": "[1]; [16]", "result": 0.97}, {"measurement": "fold change", "setting": "[2]; stronger effect = lower value", "result": "0.89 (inactive)"}, {"measurement": "fold change", "setting": "[2]; [17]", "result": 4.46}, {"measurement": "cell count", "setting": "[2]; [18]", "result": 11900}, {"measurement": "cell count", "setting": "[2]; [19]", "result": 13300}, {"measurement": "z-score", "setting": "[6]; [20]", "result": "-0.229 (inactive)"}, {"measurement": "z-score", "setting": "[6]; [21]", "result": -0.552}, {"measurement": "luciferase signal", "setting": "[4]", "result": "64 AU (inactive)"}]}
{"compound": "CC(=O)O[C@@H]1CC[C@]2(C)C3CC[C@]4(C)C(=O)CCC4C3CC[C@H]2C1", "note": "(stereo not given in full)", "values": [{"measurement": "parasite load remaining", "setting": "[5]", "result": "51% (inactive)"}, {"measurement": "viability", "setting": "[5]", "result": 94, "unit": "%"}, {"measurement": "red/green cell ratio (normalised)", "setting": "[1]", "result": "1.18 (inactive)"}, {"measurement": "normalised cell number", "setting": "[1]; [15]", "result": 0.95}, {"measurement": "normalised cell number", "setting": "[1]; [16]", "result": 1.12}, {"measurement": "activity remaining", "setting": "[3]", "result": "99.4% (inactive)"}]}
{"compound": "O=c1[nH]c(=O)n(Cl)c(=O)n1Cl", "values": [{"measurement": "red/green cell ratio (normalised)", "setting": "[1]", "result": "1.21 (inactive)"}, {"measurement": "normalised cell number", "setting": "[1]; [15]", "result": 0.87}, {"measurement": "normalised cell number", "setting": "[1]; [16]", "result": 1.05}, {"measurement": "fold change", "setting": "[2]; stronger effect = lower value", "result": "0.959 (inactive)"}, {"measurement": "fold change", "setting": "[2]; [17]", "result": 0.94}, {"measurement": "cell count", "setting": "[2]; [18]", "result": 8550}, {"measurement": "cell count", "setting": "[2]; [19]", "result": 8920}]}
{"compound": "C[N+]1(C)CCOC(O)(c2ccc(-c3ccc(C4(O)C[N+](C)(C)CCO4)cc3)cc2)C1", "note": "(stereo not given)", "values": [{"measurement": "fluorescence slope change", "setting": "[7]", "result": "1.8% (inactive)"}, {"measurement": "period change", "setting": "[8]", "result": "0.02 h (inactive)"}, {"measurement": "survival", "setting": "[9]", "result": "3.33 (inactive)"}, {"measurement": "parasite load remaining", "setting": "[5]", "result": "172% (inactive) and 77.5% (inactive)"}, {"measurement": "viability", "setting": "[5]", "result": "105% and 75.6%"}, {"measurement": "inhibition", "setting": "[10]", "result": "3% (inactive)"}, {"measurement": "fluorescence ratio (interference)", "setting": "[11]", "result": "1 (inactive)"}, {"measurement": "red/green cell ratio (normalised)", "setting": "[1]", "result": "0.92 (inactive)"}, {"measurement": "normalised cell number", "setting": "[1]; [15]", "result": 1.15}, {"measurement": "normalised cell number", "setting": "[1]; [16]", "result": 1.05}, {"measurement": "remaining activity", "setting": "[12]", "result": "108% (inactive)"}, {"measurement": "fold change", "setting": "[2]; stronger effect = lower value", "result": "1.02 (inactive) and 0.872 (inactive)"}, {"measurement": "fold change", "setting": "[2]; [17]", "result": "0.804 and 1.21"}, {"measurement": "cell count", "setting": "[2]; [18]", "result": "10300 and 8560"}, {"measurement": "cell count", "setting": "[2]; [19]", "result": "10200 and 9810"}, {"measurement": "outcome", "setting": "[13]", "result": "inactive"}, {"measurement": "z-score", "setting": "[6]; [20]", "result": "-0.344 (inactive)"}, {"measurement": "z-score", "setting": "[6]; [21]", "result": -0.223}, {"measurement": "z-score", "setting": "[14]", "result": "0.135 (inactive)"}]}
{"compound": "C[N+]1(C)C2CCC1CC(OC(=O)C(CO)c1ccccc1)C2", "note": "(stereo not given)", "values": [{"measurement": "period change", "setting": "[8]", "result": "0.05 hour (inactive) and -0.075 hour (inactive)"}, {"measurement": "survival", "setting": "[9]", "result": "5.08 (inactive)"}, {"measurement": "parasite load remaining", "setting": "[5]", "result": "37.4% (inactive)"}, {"measurement": "viability", "setting": "[5]", "result": 106, "unit": "%"}, {"measurement": "inhibition", "setting": "[10]", "result": "-4% (inactive) and -3% (inactive)"}, {"measurement": "fluorescence ratio (interference)", "setting": "[11]", "result": "1 (inactive)"}, {"measurement": "red/green cell ratio (normalised)", "setting": "[1]", "result": "1.05 (inactive)"}, {"measurement": "normalised cell number", "setting": "[1]; [15]", "result": 0.95}, {"measurement": "normalised cell number", "setting": "[1]; [16]", "result": 1}, {"measurement": "remaining activity", "setting": "[12]", "result": "112% (inactive)"}, {"measurement": "fold change", "setting": "[2]; stronger effect = lower value", "result": "1.08 (inactive) and 0.98 (inactive) and 0.858 (inactive)"}, {"measurement": "fold change", "setting": "[2]; [17]", "result": "1.57 and 0.863 and 5.64"}, {"measurement": "cell count", "setting": "[2]; [18]", "result": "9760 and 10000 and 10600"}, {"measurement": "cell count", "setting": "[2]; [19]", "result": "9050 and 10200 and 12400"}, {"measurement": "outcome", "setting": "[13]", "result": "inactive"}, {"measurement": "z-score", "setting": "[14]", "result": "0.49 (inactive) and 0.65 (inactive)"}]}
{"compound": "CC1(C)C2CC(=O)[C@]3(C)C(CC[C@@]4(C)[C@H](c5ccoc5)OC(=O)[C@H]5O[C@]543)[C@@]2(C)C(=O)C[C@H]1O", "note": "(stereo not given in full)", "values": [{"measurement": "red/green cell ratio (normalised)", "setting": "[1]", "result": "0.94 (inactive)"}, {"measurement": "normalised cell number", "setting": "[1]; [15]", "result": 1.08}, {"measurement": "normalised cell number", "setting": "[1]; [16]", "result": 1.01}, {"measurement": "activity remaining", "setting": "[3]", "result": "109% (inactive)"}, {"measurement": "luciferase signal", "setting": "[4]", "result": "36 AU (inactive)"}]}
{"compound": "c1cncc(C2CCCCN2)c1", "note": "(stereo not given)", "values": [{"measurement": "survival", "setting": "[9]", "result": "6.5 (inactive)"}, {"measurement": "red/green cell ratio (normalised)", "setting": "[1]; counts scaled to control wells, 1 = unselective", "result": "0.98 (inactive)"}, {"measurement": "normalised cell number", "setting": "[1]; [15]", "result": 1.09}, {"measurement": "normalised cell number", "setting": "[1]; [16]", "result": 1.07}, {"measurement": "activity remaining", "setting": "[3]", "result": "102% (inactive)"}, {"measurement": "luciferase signal", "setting": "[4]", "result": "20 AU (inactive)"}]}
